High-throughput results (PubChem BioAssay)
FBW7 act – human FBW7 E3 ligase activation, primary screen; AID 1259310; normalized activity (activation), % at 26.1 µM; AlphaScreen FBW7–phospho-cyclin E peptide binding, activator screen; Q969H0; hit rate 0.13% among 650,000; in the data active means normalized activity above about 1.9%;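 further: purified mutant Fbw7 with reduced substrate affinity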
MITF primary – blocks human microphthalmia-associated transcription factor. hit rate 0.91% among 650,000. O75030. AlphaScreen MITF homodimerization, bead proximity signal. AID 1259374. inhibition, % at 2.6 µM; in the data active means inhibition above about 50%;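 further: 0% = vehicle wells with protein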
TEAD-YAP block – TEAD-YAP interaction inhibition | HEK-TIYL cells, TEAD-Gal4/YAP UAS-luciferase luminescence | inhibition, % at 9.12 µM | hit rate 1.4% among 640,000 | AID 1259422; in the data active means inhibition above about 32%;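 further: 0% = median of test compound wells and 100% = reference inhibitor wells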
GPR151 activ – human GPR151 activation; PathHunter beta-arrestin GPR151 cells, luminescence; hit rate 1% among 650,000; Q8TDV0; AID 1508602; activation, % at 11.2 µM; in the data active means activation above about 4.9%;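 further: 0% = median of compound wells and 100% = cells with positive control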
* hit, by the source's call. Sampled rows, rich in hits. Any-hit rate of the full collection: about 3.4%.

Cc1sc2ncnc(Oc3ccc(C(C)(C)C)cc3)c2c1C was read as FBW7 act 0, MITF primary 2, TEAD-YAP block -15 and GPR151 activ -2.
`COc1ccc(CN2CCN(Cc3cc(OC)ccc3O)CC2)cc1` gave FBW7 act 0, MITF primary 83*, TEAD-YAP block -1 and GPR151 activ 0.
`COC(=O)c1ccc(Nc2cc(C)nc3c(C)cc(C)cc23)cc1` gave FBW7 act 0, MITF primary -7, TEAD-YAP block 49* and GPR151 activ 0.
O=C(N/N=C/c1ccc(O)c(O)c1)c1ccccc1[N+](=O)[O-] was read as FBW7 act 0, MITF primary -7, TEAD-YAP block 2 and GPR151 activ -1.
Screening CCCOC(=O)c1cccc(NC(=O)COc2ccc(Br)cc2)c1 returned FBW7 act 0, MITF primary 15, TEAD-YAP block -18 and GPR151 activ 1.
For CCOc1ccc2[nH]c(=O)c(CN(CCCO)C(=O)c3cccc(C)c3)cc2c1 the results were FBW7 act 0, MITF primary 3, TEAD-YAP block 5 and GPR151 activ 0.
For CCOC(=O)c1[nH]c(C)c(C(=O)Nc2cc(Cl)ccc2C)c1C the results were FBW7 act 0, MITF primary -10, TEAD-YAP block 47* and GPR151 activ 0.
Screening O=c1cc2oc3cc(O)c(O)cc3c(-c3ccccc3[N+](=O)[O-])c-2cc1O returned FBW7 act 0, MITF primary 114*, TEAD-YAP block 6 and GPR151 activ -1.
CCc1c(C(=O)N2CCN(c3cccc(OC)c3)CC2)[nH]c(C)c1C(C)=O was read as FBW7 act 0, MITF primary 8, TEAD-YAP block 54* and GPR151 activ 0.
NNC(=O)/C(=C\c1cccs1)NC(=O)c1ccccc1 was read as FBW7 act 0, MITF primary 2, TEAD-YAP block 33* and GPR151 activ 0.
OCCNc1nc(N2CCN(c3ccccn3)CC2)nc2c1ncn2-c1ccsc1 was read as FBW7 act 0, MITF primary 13, TEAD-YAP block 51* and GPR151 activ -2.
For CC(C)(S)C(=O)N[C@@H](CS)C(=O)O the results were FBW7 act 0, MITF primary -9, TEAD-YAP block -2 and GPR151 activ -2.
CC(C)n1cnc2c(NCc3cccnc3)nc(NC3CCN(Cc4ccccc4)CC3)nc21 was read as FBW7 act 0, MITF primary 8, TEAD-YAP block -2 and GPR151 activ 1.
For Cc1cc(=O)oc2cc(OC(C)C(=O)O)ccc12 (configuration not stated) the results were FBW7 act 0, MITF primary 6, TEAD-YAP block 3 and GPR151 activ 0.
For CCc1cc(-c2[nH]ncc2-c2ccc3c(c2)OCCO3)c(O)cc1OC the results were FBW7 act 0, MITF primary 9, TEAD-YAP block 63* and GPR151 activ 1.
For OCC1CCCN1c1nc(NCCc2ccc(O)cc2)c2ncn(-c3ccccc3)c2n1 (configuration not stated) the results were FBW7 act 0, MITF primary 3, TEAD-YAP block 43* and GPR151 activ -1.
Screening C=CCn1c(COc2ccc(OC)cc2)nc2ccccc21 returned FBW7 act 0, MITF primary -4, TEAD-YAP block -59 and GPR151 activ -1.
CN(Cc1ccccc1)C(=O)C(Cc1ccccc1)NS(=O)(=O)c1cccs1 (configuration not stated) was read as FBW7 act 0, MITF primary 4, TEAD-YAP block 36* and GPR151 activ 1.
COc1ccc(CCNc2cc(-c3c(C)nn(C)c3C)ncn2)cc1 was read as FBW7 act 0, MITF primary 9, TEAD-YAP block 10 and GPR151 activ 1.
CN(Cc1ccccc1)C(=O)CSc1nc2cc(C(=O)N3CCC(C(N)=O)CC3)ccc2c(=O)n1-c1ccc(F)cc1 was read as FBW7 act 0, MITF primary 3, TEAD-YAP block 0 and GPR151 activ -1.
Screening O=C(O)c1cccc(COc2ccc3ccccc3c2)c1 returned FBW7 act 0, MITF primary -26, TEAD-YAP block 86* and GPR151 activ -13.
`COc1ccc(-n2c(SCC(=O)Nc3cc(C)[nH]n3)nc3ccsc3c2=O)cc1` gave FBW7 act 0, MITF primary 14, TEAD-YAP block 7 and GPR151 activ 1.
For COc1ccc(CCNc2nc(Nc3cnccn3)nc3c2ncn3C(C)C)cc1 the results were FBW7 act 0, MITF primary 2, TEAD-YAP block 36* and GPR151 activ 1.
